# Laboratory results from the supplement of paper PMC6555819.
# What was measured:
# Assay in all cases: PBM binding z-score (relative to random genomic background probes); higher = stronger binding; sequences stand for … in GC…GCGATTGACAGCGTAGAATGAAGG
# [1] = system: PPARg:RXRa DBDmut IVT, anti-RXR (DBD mutation: RXRa K156A/R161A, NR concentration 270 nM, RXRa partner concentration 90 nM)
# Procedure, shortened: (§1)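 Random background probes are the reference for binding z-scores. These scores derive from regression-normalized fluorescence on custom Agilent 4×180K protein-binding microarrays incubated 1 h with ligand-free nuclear receptor dimers. Binding was detected with antibodies against each partner (one per run).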
# [2] = system: PPARg:RXRa IVT, anti-PPARg (NR concentration 270 nM, RXRa partner concentration 90 nM)
# Procedure, shortened: as §1
# [3] = system: PPARg DBDmut:RXRa IVT, anti-PPARg (DBD mutation: PPARg1 K132A/R137A, NR concentration 270 nM, RXRa partner concentration 90 nM)
# Procedure, shortened: as §1
# [4] = system: PPARg DBDmut IVT, anti-PPARg (DBD mutation: PPARg1 K132A/R137A, NR concentration 270 nM)
# Procedure, shortened: as §1
# [5] = system: PPARg homodimer (NR concentration 180 nM)
# Procedure, shortened: as §1
# [6] = system: PXR:RXRa (NR concentration 270 nM, RXRa partner concentration 90 nM)
# Procedure, shortened: as §1
# [7] = system: PXR homodimer (NR concentration 270 nM)
# Procedure, shortened: as §1
# [8] = system: RARa:RXR (NR concentration 270 nM, RXRa partner concentration 90 nM)
# Procedure, shortened: as §1
# [9] = system: RARa homodimer (NR concentration 270 nM)
# Procedure, shortened: as §1
# [10] = system: RARb:RXRa (NR concentration 270 nM, RXRa partner concentration 90 nM)
# Procedure, shortened: as §1
# [11] = system: RARb homodimer (NR concentration 270 nM)
# Procedure, shortened: as §1
# [12] = system: RARg:RXRa (NR concentration 270 nM, RXRa partner concentration 90 nM)
# Procedure, shortened: as §1
# [13] = system: RARg homodimer (NR concentration 270 nM)
# Procedure, shortened: as §1
# [14] = system: RXRa DBDmut IVT, anti-RXR (DBD mutation: RXRa K156A/R161A, NR concentration 90 nM)
# Procedure, shortened: as §1
# [15] = system: RXRa homodimer (NR concentration 180 nM)
# Procedure, shortened: as §1
# [16] = system: THRa:RXRa (NR concentration 90 nM, RXRa partner concentration 90 nM)
# Procedure, shortened: as §1
# [17] = system: THRa homodimer (NR concentration 90 nM)
# Procedure, shortened: as §1
# [18] = system: VDR homodimer (NR concentration 270 nM)
# Procedure, shortened: as §1
Sequence,PBM binding z-score [1],PBM binding z-score [2],PBM binding z-score [3],PBM binding z-score [4],PBM binding z-score [5],PBM binding z-score [6],PBM binding z-score [7],PBM binding z-score [8],PBM binding z-score [9],PBM binding z-score [10],PBM binding z-score [11],PBM binding z-score [12],PBM binding z-score [13],PBM binding z-score [14],PBM binding z-score [15],PBM binding z-score [16],PBM binding z-score [17],PBM binding z-score [18]
ACTATTAGTTGACTTAGGGCAACTGATACGACGC,-0.0413,0.813,1.58,1.31,0.722,0.176,0.201,0.431,0.297,1.01,0.726,0.872,1.07,0.417,0.497,1.31,0.235,0.0906
TCTTGTAGATCAATAGAGGTTCAGAAAGTGCGCT,1.62,0.382,0.0591,1.1,-0.371,1.06,0.746,0.485,0.189,0.0734,0.168,0.234,0.116,0.728,0.478,0.501,-0.823,1.37
ACTATTAGTTGAGACGACGGCAACCGATAGGTTG,-0.317,-0.0579,0.669,0.567,0.0844,-0.384,-0.0364,-0.302,0.521,-0.0586,-0.491,0.00753,0.223,-0.0527,0.0138,-0.529,-0.596,-0.117
CCTAGTTGGTTAAGGTCACACACGCTATAGGTAC,1.64,2.5,1.48,1.66,3.91,4.46,4.13,4.85,2.51,4.24,4.5,4.48,4.33,2.36,4.63,4.64,6.15,4.12
CCAACTGGGCCACGAAAGGTCATTGATTCAGTGA,5.74,5.79,-0.114,-0.318,3.56,5.23,1.31,5.31,1.12,4.02,4.65,4.7,4.65,0.781,5.13,3.69,0.917,2.32
TCGAGTAGGTTAGGGACATTCAGAATGGCGTCGA,1.85,1.17,-0.378,-1.4,0.27,-0.0606,-0.414,0.186,-0.0818,0.661,0.458,0.15,0.37,0.229,0.221,2,0.953,0.358
CCTCGGAGGACAACAGGAGGTCAGAGCCGCCAGA,-0.218,0.369,-1.41,-1.45,1.21,1.72,0.183,1.99,-0.021,2.92,3.53,3.51,3.53,0.0894,1.71,2.8,0.858,0.836
ACAGACAGGTGAGTGAAGGTAACTCATCTGGACG,0.0887,0.393,0.131,-0.119,-1.01,-0.3,-0.565,0.0538,-0.677,0.49,-0.00809,0.205,0.564,-0.622,0.146,1.57,-0.651,-0.803
GCTGCTAGGTCAACTGATAGTCAGCTAAAGCTCG,4.86,4.12,0.166,-1.36,0.644,1.05,-0.294,2.13,-0.287,4.09,3.15,4.31,5.07,1.68,2.75,2.74,0.622,0.0089
TCGAGTAGGTTAGTGGGGGCATTCAGCCAACATA,3.24,4.33,4.17,4.96,1.66,2.68,1.78,1.76,0.673,1.39,1.75,1.55,1.14,1.36,1.34,2.29,1.16,3.31
TCTCGGAGGACACGAAAGGTCACAGCTCGACATC,2.07,2.97,0.919,0.445,3.93,5.57,1.09,6,2.7,4.78,4.92,6.11,6.17,1.44,6.3,4.29,2.38,2.48
CGTCAAAGTACAAGGTAACGTAACAGAAAGCAGC,0.112,0.638,-0.0581,-0.118,0.323,-0.0227,-0.131,0.281,0.369,1.1,0.287,0.552,1.1,0.923,0.455,1.37,0.356,-0.157
ATACCGAGGTGATCGTGAGGTCGTTGATACTAAC,0.567,1.31,0.104,1,0.847,3.62,1.35,2.39,-0.522,1.4,1.77,2.74,0.682,0.849,1.91,3.52,2.44,2.85
GGAACGAGGGCATTCCAGTTGATAGCATGGCGAT,3.02,2.32,0.37,-0.74,0.527,2.19,0.706,0.917,-0.491,1.81,0.706,1.1,1.38,3.25,0.797,3.1,-0.0583,2.61
TAGGCTAGGTCATGGGCCAGTATACCACGCGAAC,2,3.61,1.69,-0.653,3.07,1.42,-0.616,2.78,0.534,4.04,2.94,4.33,4.94,0.455,3.29,3.11,1.2,0.234
TCGTGTAGGTTACCAATGGGGCATTCAGCTTTCT,3.06,2.01,0.246,0.154,1.17,0.375,-0.304,0.543,-0.0616,1.31,1.15,1.46,0.613,0.901,0.634,0.276,0.371,-0.0857

Sequence,PBM binding z-score [1],PBM binding z-score [2],PBM binding z-score [3],PBM binding z-score [4],PBM binding z-score [5],PBM binding z-score [6],PBM binding z-score [7],PBM binding z-score [8],PBM binding z-score [9],PBM binding z-score [10],PBM binding z-score [11],PBM binding z-score [12],PBM binding z-score [13],PBM binding z-score [14],PBM binding z-score [15],PBM binding z-score [16],PBM binding z-score [17],PBM binding z-score [18]
AGTCAAAGTTCATCTAGGTAACGTAAGATATGCT,1.19,3.69,1.19,1.17,3.13,5,7.49,3.72,2,5.01,4.07,5.59,6.2,4.76,4.97,3.05,0.224,4.94
CCTAGCAGGCCAGGGTTACTCAAGCATTTCGCTT,0.153,-0.137,-1.74,-1.06,-0.6,-0.139,-0.48,0.193,-0.665,0.303,0.0028,-0.0642,-0.141,-0.596,0.113,0.382,-0.445,-0.788
CCTACTGGGCTAAGGTCATTGATCAGTCAAAGCA,2.72,2.94,-0.43,-0.707,2.17,4.1,1.25,4.17,-0.024,3.5,3.59,4.14,3.51,1.83,4.07,3.95,4.04,2.94
TAGCCTAGGTCATGGGCCAGCATACCACGCGAAC,1.68,3.04,0.798,-0.0378,1.22,1.38,-0.554,2.74,-0.41,3.79,2.95,4.29,4.36,-0.00159,3.28,3.04,0.897,0.227
CCTATTAGGTGACCATAAGGGCAACCGAAGCTCG,5.2,4.27,0.935,-0.392,0.93,0.636,0.326,1.19,0.485,1.87,2.13,2.09,1.22,-0.22,1.08,2.64,1.52,0.127
ATCTCTAGGTAAGACTCAGTACAGTGAAGAACGC,1.66,1.18,0.455,1.12,1.13,-0.0434,0.717,0.344,1.32,0.147,0.3,0.259,0.586,0.238,0.176,0.369,0.766,0.66
GCTAGCAGGCCATTTGGGTGACTCAATGACGGGC,1.46,0.949,-0.802,-0.751,-0.989,-0.366,-0.793,-0.229,-1.01,0.0482,-0.273,-0.23,0.0183,-0.541,-0.076,0.189,-0.653,-0.481
CCGAGTCGGTTATGGGGCATTCAGGCAACGGTGA,0.293,0.608,-1.56,-1.49,0.196,-0.541,-0.48,-0.567,-0.241,0.404,0.462,-0.0743,-0.117,-0.648,-0.27,0.224,-0.00692,0.0226
TCATATAGGTAAACAGGTGAAAGTCCGTAAGTTA,4.87,4.6,1.08,0.871,1.31,0.894,0.216,1.3,1.12,0.78,0.747,0.484,0.254,1.68,1.04,0.795,0.578,0.358
TCATATAGGTAAAGCTGAAAGTCGAACGATATGA,3.57,2.35,0.591,1.09,-0.748,0.2,-0.49,0.193,-0.464,0.205,-0.67,0.267,0.377,0.431,0.587,-0.286,-1.16,-0.537
CGTCCAAGGTCAGAGGAGGTCAGTGAAGACAGAT,1.93,3.41,0.0529,-0.477,3.97,6.58,2.7,5.37,1.91,5.22,5.15,6.03,6.88,2.36,5.13,5.09,2.8,3.43
ACTCGAAGGACAAAGGTCAGAGCTACGCCAGTGA,0.648,3.42,-0.0022,-0.263,2.57,3.58,0.743,4.28,0.861,4.7,4.53,5.85,4.94,0.729,4.69,3.02,0.499,0.565
TCTTCTAGATCAACAGGAGGTTAAGAAAGATCGA,1.93,1.19,1.81,1.8,0.382,0.755,0.113,1.32,0.555,0.762,0.617,0.984,0.501,0.855,1.01,0.77,-0.076,-0.175
CGAACGAGGGCCTGAGTTGATAGCAAATGCCGAT,-0.653,-0.278,-0.385,-0.392,-1.19,-0.457,-0.641,-0.337,-0.966,-0.393,-0.782,-0.386,-0.326,0.337,-0.236,-0.563,-0.666,-0.394
ATCGAAAGGTCGAAGTGAGTATAGAGAAAGGGAA,0.215,1.01,1.1,1.1,1.21,2.16,0.245,2.76,1.12,3.55,1.86,3.79,3.6,1.4,3.83,1.81,-0.426,0.425
